Data reported in PubChem BioAssay (EPA / NIEHS).
Inconclusive results are not listed. Activity calls are given as the source filed them. Rule for the calls, unless noted: active = hit-call score of the fitted dose curve at least 0.9, where 1 is the maximum; inactive = score below 0.9.

Columns and labels:
[1] = read-out: Human Leukocyte Antigen - DR isotype (HLADR), HLA-DRA (gene 3122); experiment: BSK_3C_HLADR: BioMAP Diversity Plus: 3C Assay for Human Leukocyte Antigen - DR isotype (HLADR) Biomarker Activity (AID 2283019); conditions: primary human endothelial cells (HUVEC); actives raise or lower the signal
Summary of the method: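 HUVEC, 3C stimulation, 24 h post-dose; HLA-DR by ELISA; bidirectional curve fit vs DMSO baseline; gain or loss of signal scored.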

[2] = read-out: Interleukin-8 (IL8), CXCL8 (gene 3576); experiment: BSK_3C_IL8: BioMAP Diversity Plus: 3C Assay for Interleukin-8 (IL8) Biomarker Activity (AID 2283020); conditions: primary human endothelial cells (HUVEC); actives raise or lower the signal
Summary of the method: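 ELISA read-out of IL-8 from human umbilical vein endothelium, measured 24 h after chemical dosing. Activity is expressed relative to DMSO negative control, with both increases and decreases fitted.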

[3] = read-out: Monokine induced gamma interferon (MIG), CXCL9 (gene 4283); experiment: BSK_3C_MIG: BioMAP Diversity Plus: 3C Assay for Monokine induced gamma interferon (MIG) Biomarker Activity (AID 2283021); conditions: primary human endothelial cells (HUVEC); actives raise or lower the signal;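 for AC50: MIG protein level measured by immunoassay in the treated endothelial cultures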
Summary of the method: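 Read-out is ELISA detection of MIG on human umbilical vein endothelial cells, taken 24 h after dosing. Gain or loss of signal was scored relative to DMSO controls using bidirectional curve fitting.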

[4] = BSK_3C_SRB: Viability Assessment in the BioMAP Diversity Plus: 3C Assay (AID 2283023); conditions: primary human endothelial cells (HUVEC);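 note: fitted both ways against DMSO so a hit may be signal rise or drop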
Summary of the method: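 HUVEC, 24 h post-dose; 10% TCA fix, 0.1% SRB stain, A560 nm. Bidirectional curve fit vs DMSO negative control.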

[5] = read-out: Matrix Metallopeptidase 1 (MMP1), MMP1 (gene 4312); experiment: BSK_BE3C_MMP1: BioMAP Diversity Plus: BE3C Assay for Matrix Metallopeptidase 1 (MMP1) Biomarker Activity (AID 2283024); conditions: primary human bronchial epithelial cells; actives raise or lower the signal
Summary of the method: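 Human bronchial epithelial cells (BE3C system) exposed to compound for 24 h; MMP1 then quantified by ELISA. Activity was fitted in both directions relative to DMSO.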

[6] = BSK_3C_Vis: BioMAP Diversity Plus: 3C Assay for Morphology Visualization (AID 2283025); conditions: primary human endothelial cells (HUVEC);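 note: fitted both ways so gain or loss versus DMSO counts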;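 for AC50: light microscopy image of cell morphology used as background control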
Summary of the method: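 Chemicals were added to primary human umbilical vein endothelium, cells were incubated 24 h, and morphology was then visualized by light microscopy. Gain or loss of signal was fitted bidirectionally relative to DMSO.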

[7] = read-out: Pselectin, SELP (gene 6403); experiment: BSK_4H_Pselectin: BioMAP Diversity Plus: 4H Assay for Pselectin Biomarker Activity (AID 2283026); conditions: primary human endothelial cells (HUVEC); actives raise or lower the signal
Summary of the method: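 ELISA read-out of P-selectin on human umbilical vein endothelium after 24 h of dosing. Values derive from bidirectional fitting relative to DMSO. Parallel SRB protein staining flagged overt cytotoxicity.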

[8] = BSK_BE3C_SRB: Viability Assessment in the BioMAP Diversity Plus: BE3C Assay (AID 2283028); conditions: primary human bronchial epithelial cells;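 for AC50: fitted both ways so AC50 may mark signal gain or loss versus DMSO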
Summary of the method: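 Primary human bronchial epithelium; chemical dosing, 24 h; 10% TCA fix, 0.1% SRB stain, A560; bidirectional fit vs DMSO baseline.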

[9] = read-out: Thrombomodulin, THBD (gene 7056); experiment: BSK_3C_Thrombomodulin: BioMAP Diversity Plus: 3C Assay for Thrombomodulin Biomarker Activity (AID 2283029); conditions: primary human endothelial cells (HUVEC); actives raise or lower the signal
Summary of the method: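 Read-out is ELISA of thrombomodulin on human umbilical vein endothelium 24 h after chemical dosing. Gain or loss of signal is scored relative to DMSO. Overt cytotoxicity is checked in parallel cultures by sulforhodamine B staining.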

[10] = read-out: Urokinase-type plasminogen activator receptor (uPAR), PLAUR (gene 5329); experiment: BSK_4H_uPAR: BioMAP Diversity Plus: 4H Assay for Urokinase-type plasminogen activator receptor (uPAR) Biomarker Activity (AID 2283030); conditions: primary human endothelial cells (HUVEC); actives raise or lower the signal
Summary of the method: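 HUVEC, 24 h post-dose; uPAR by ELISA; bidirectional fit vs DMSO baseline.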

[11] = read-out: Vascular endothelial growth factor receptor 2 (Homo sapiens) (UniProt P35968); experiment: BSK_4H_VEGFRII: BioMAP Diversity Plus: 4H Assay for Vascular endothelial growth factor receptor 2 (VEGFR2) Biomarker Activity (AID 2283031); conditions: primary human endothelial cells (HUVEC); actives raise or lower the signal;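 for AC50: cell-surface VEGFR2 protein level quantified by ELISA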
Summary of the method: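 HUVEC (human primary), 4H system; 24 h post-dose; VEGFRII by ELISA; bidirectional curve fit vs DMSO baseline; gain or loss of signal scored.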

[12] = read-out: Human Leukocyte Antigen - DR isotype (HLADR), HLA-DRA (gene 3122); experiment: BSK_BE3C_HLADR: BioMAP Diversity Plus: BE3C Assay for Human Leukocyte Antigen - DR isotype (HLADR) Biomarker Activity (AID 2283032); conditions: primary human bronchial epithelial cells; actives raise or lower the signal
Summary of the method: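 ELISA read-out of HLA-DR on human lung bronchial epithelial primary cells, measured 24 h post-dosing. Both increases and decreases were scored relative to DMSO vehicle.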

[13] = read-out: Vascular cell adhesion molecule 1 (VCAM1), VCAM1 (gene 7412); experiment: BSK_4H_VCAM1: BioMAP Diversity Plus: 4H Assay for Vascular cell adhesion molecule 1 (VCAM1) Biomarker Activity (AID 2283033); conditions: primary human endothelial cells (HUVEC); actives raise or lower the signal
Summary of the method: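 ELISA read-out of VCAM-1 on human umbilical vein endothelium 24 hours after chemical dosing; gain or loss of signal was fitted relative to DMSO, with sulforhodamine B staining of parallel cultures flagging overt cytotoxicity.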

[14] = read-out: Interferon-gamma inducible Protein 10 (IP10), CXCL10 (gene 3627); experiment: BSK_BE3C_IP10: BioMAP Diversity Plus: BE3C Assay for Interferon-gamma inducible Protein 10 (IP10) Biomarker Activity (AID 2283034); conditions: primary human bronchial epithelial cells; actives raise or lower the signal
Summary of the method: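 Chemical is dosed onto human lung bronchial epithelial primary cells, cultures are incubated 24 h, and IP-10 is then quantified by ELISA. Gain or loss of signal is fitted in both directions relative to DMSO.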

[15] = read-out: Monokine induced gamma interferon (MIG), CXCL9 (gene 4283); experiment: BSK_BE3C_MIG: BioMAP Diversity Plus: BE3C Assay for Monokine induced gamma interferon (MIG) Biomarker Activity (AID 2283035); conditions: primary human bronchial epithelial cells; actives raise or lower the signal
Summary of the method: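 ELISA read-out of MIG in human lung bronchial epithelial primary cultures, 24 h post-dosing. Bidirectional curve fit vs DMSO baseline.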

[16] = read-out: Transforming growth factor beta 1 (TGFb1), TGFB1 (gene 7040); experiment: BSK_BE3C_TGFb1: BioMAP Diversity Plus: BE3C Assay for Transforming growth factor beta 1 (TGFb1) Biomarker Activity (AID 2283036); conditions: primary human bronchial epithelial cells; actives raise or lower the signal
Summary of the method: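 Primary human lung bronchial epithelial cells; compound exposure 24 h; TGF-b1 by ELISA; bidirectional fit, DMSO baseline. Parallel SRB total-protein staining for cytotoxicity.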

[17] = read-out: Plasminogen activator inhibitor-1 (PAI1), SERPINE1 (gene 5054); experiment: BSK_BE3C_PAI1: BioMAP Diversity Plus: BE3C Assay for Plasminogen activator inhibitor-1 (PAI1) Biomarker Activity (AID 2283037); conditions: primary human bronchial epithelial cells; actives raise or lower the signal
Summary of the method: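 Primary human lung bronchial epithelial cells; chemical dosing; 24 h; PAI-1 measured by ELISA; bidirectional fit referenced to DMSO as negative control.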

[18] = read-out: urokinase plasminogen activator (uPA), PLAU (gene 5328); experiment: BSK_BE3C_uPA: BioMAP Diversity Plus: BE3C Assay for urokinase plasminogen activator (uPA) Biomarker Activity (AID 2283038); conditions: primary human bronchial epithelial cells; actives raise or lower the signal
Summary of the method: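 ELISA read-out of uPA in human lung primary bronchial epithelial cultures, 24 h post-dosing. Gain or loss of signal fitted bidirectionally relative to DMSO baseline; cytotoxicity checked in parallel cultures via SRB total protein stain.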

[19] = BSK_4H_SRB: Viability Assessment in the BioMAP Diversity Plus: 4H Assay (AID 2283027); conditions: primary human endothelial cells (HUVEC);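 note: cells exposed to compound for 24 h before staining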;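 for AC50: curves fitted both ways versus DMSO so AC50 may be loss or gain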
Summary of the method: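 Human umbilical vein endothelial cells were dosed with chemical and, after 24 h, fixed with 10% TCA, stained with 0.1% sulforhodamine B, and read at 560 nm to give total protein as a cytotoxicity measure. Bidirectional fitting relative to DMSO control.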

[20] = biological target: human Vitamin D Receptor (VDR), VDR (gene 7421) (UniProt P11473); experiment: ATG_VDR_TRANS: Attagene TRANS-FACTORIAL HepG2 Assay for human Vitamin D Receptor (VDR) (AID 2283022; active = hit-call score of the fitted dose curve at least 0.9, where 1 is the maximum)
human Vitamin D Receptor (VDR), VDR (gene 7421), sequence (P11473 whole entry, looked up, the tested form may be a part): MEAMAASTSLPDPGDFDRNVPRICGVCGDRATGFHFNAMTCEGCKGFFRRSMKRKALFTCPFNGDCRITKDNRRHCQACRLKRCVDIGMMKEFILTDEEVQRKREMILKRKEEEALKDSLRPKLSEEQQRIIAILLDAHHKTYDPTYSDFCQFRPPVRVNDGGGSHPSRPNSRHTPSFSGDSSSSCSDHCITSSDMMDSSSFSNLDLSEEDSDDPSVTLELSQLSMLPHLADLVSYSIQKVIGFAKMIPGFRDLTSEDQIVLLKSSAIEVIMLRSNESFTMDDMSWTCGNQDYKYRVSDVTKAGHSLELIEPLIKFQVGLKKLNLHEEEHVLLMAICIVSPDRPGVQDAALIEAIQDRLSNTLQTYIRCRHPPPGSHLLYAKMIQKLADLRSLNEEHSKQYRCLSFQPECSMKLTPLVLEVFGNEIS
Summary of the method: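 RT-PCR/capillary electrophoresis read-out of reporter mRNA induction in transiently transfected HepG2; 24 h dosing; chimeric NR-Gal4 (TRANS format); gain-of-signal fit against DMSO baseline.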

Measured: AC50

CCOS(=O)(=O)OCC
inactive: [1] | [2] | [3] | [4] | [5] | [6] | [7] | [8] | [9] | [10] | [11] | [12] | [13] | [14] | [15] | [16] | [17] | [18]

N#Cc1cc([N+](=O)[O-])ccc1N
inactive: [1] | [2] | [3] | [5] | [6] | [7] | [19] | [8] | [9] | [10] | [11] | [12] | [13] | [14] | [15] | [16] | [17] | [18]

c1ccc2c(c1)sc1ccccc12
inactive: [1] | [2] | [3] | [5] | [6] | [7] | [19] | [8] | [9] | [10] | [11] | [12] | [13] | [14] | [15] | [16] | [17] | [18]

O=P(OCC(Br)CBr)(OCC(Br)CBr)OCC(Br)CBr (stereo not given)
active: [2] 17.4 µM | [4] 10.3 µM | [5] 3.88 µM | [6] 12.4 µM | [13] 3.69 µM
inactive: [3] | [7] | [8] | [9] | [10] | [11] | [12] | [14] | [15] | [16] | [17] | [18]

CCCCCCCc1ccc(O)cc1
inactive: [9] | [11]
active: [1] 25.3 µM | [2] 38.1 µM | [3] 38.4 µM | [5] 37.5 µM | [6] 22.3 µM | [7] 30.9 µM | [19] 36.1 µM | [8] 38.1 µM | [10] 38.4 µM | [12] 32.1 µM | [13] 35.1 µM | [14] 35 µM | [15] 37.6 µM | [16] 37.3 µM | [17] 39.3 µM | [18] 39.1 µM

c1nc[nH]n1
inactive: [1] | [2] | [3] | [5] | [6] | [7] | [8] | [9] | [10] | [11] | [12] | [13] | [14] | [15] | [16] | [17] | [18]

Nc1ccc2ccccc2c1
active: [5] 2.92 µM
inactive: [1] | [2] | [3] | [6] | [7] | [8] | [9] | [10] | [11] | [12] | [13] | [14] | [15] | [16] | [17] | [18]

Clc1ccc(Oc2ccccc2)cc1
inactive: [20]

C/C(=N\NC(=O)Nc1cc(F)cc(F)c1)c1ncccc1C(=O)O
inactive: [20]

ClC(Cl)=C(c1ccc(Cl)cc1)c1ccccc1Cl
inactive: [5] | [9] | [16]
active: [1] 10.4 µM | [2] 11.8 µM | [3] 29.2 µM | [6] 14.4 µM | [7] 10.6 µM | [8] 10.5 µM | [10] 11.7 µM | [11] 5.35 µM | [12] 20 µM | [13] 11.8 µM | [14] 10.7 µM | [15] 26.4 µM | [17] 10.3 µM | [18] 20 µM

Cc1ccc(N)cc1N
inactive: [1] | [2] | [3] | [5] | [6] | [7] | [8] | [9] | [10] | [11] | [12] | [13] | [14] | [15] | [16] | [17] | [18]

CC(Cl)(Cl)C(=O)O
inactive: [1] | [2] | [3] | [5] | [6] | [7] | [8] | [9] | [10] | [11] | [12] | [13] | [14] | [15] | [16] | [17] | [18]

CC(C)Nc1ccc(Nc2ccccc2)cc1
active: [1] 4.45 µM | [2] 12.8 µM | [3] 20 µM | [6] 9.94 µM | [7] 7.42 µM | [8] 33.2 µM | [10] 14.4 µM | [11] 8.12 µM | [12] 9.07 µM | [13] 10.1 µM | [14] 6.69 µM | [15] 20 µM | [16] 20 µM | [18] 20 µM
inactive: [5] | [9] | [17]

O=C(O)C(F)(F)OC(F)(F)C(F)(F)OC(F)(F)C(=O)O
inactive: [1] | [2] | [3] | [5] | [7] | [19] | [8] | [9] | [10] | [11] | [12] | [13] | [14] | [15] | [17] | [18]

Oc1ccc(I)cc1
inactive: [20]
